20 compounds from PubChem BioAssay (Tox21) can be followed below.

Assay [1] is described as follows: cAMP Responsive Elements (CRE) small molecule antagonists, cell-based qHTS assay: qHTS cell viability counter screen (AID 2060913). Further: nearly all actives have a fitted effect of over 40% in size. To be noted: CRE-bla HEK293T viability, CellTiter-Glo luminescence, 5 h; series mostly up to 92.4 µM. The method in brief:
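CRE-bla HEK293T cells were seeded in assay medium with 10% dialyzed FBS, incubated 18 hrs at 37 C, then exposed to compounds plus 0.25 uM final NKH477 for 3 hrs. Viability was read by CellTiter-Glo luminescence after 30 min, in the same wells.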

Assay [2] is described as follows: cAMP Responsive Elements (CRE) small molecule agonists, cell-based qHTS assay: qHTS cell viability counter screen (AID 2060914). Further: nearly all actives have a fitted effect of over 50% in size. The following applies: CRE-bla HEK293T viability, CellTiter-Glo luminescence, 5 h; series mostly up to 92.4 µM. The essentials:
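Luminescence read-out (CellTiter-Glo, 30 min RT) of ATP-based viability in CRE-bla HEK 293T cells, run in the same wells as the β-lactamase reporter assay after 3 h compound treatment at 37 °C.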
On the technique in general: qHTS replaces the single test concentration by a dilution series.

Results filed as inconclusive are left out. Entries that show only a call come without a potency. Active and inactive are the calls of the source. The call rests on the fitted dose curve; in most records, active means well fitted cell-killing curve with a large enough effect in the repeat runs; inconclusive means weak or mixed curves, or effect the other way; inactive means flat fitted curve, though single readings scatter.

As to `NC(=O)N[C@@H](CCC(=O)O)C(=O)O`, the Potency entry in assay [1] and in assay [2] was “inactive” each time.
Regarding `Cc1cc(S(=O)(=O)O)c(N)cc1Cl`, the Potency result in assay [1] and in assay [2] was “inactive” throughout.
Take `CCOCC(C)O` (stereo not given): the Potency entry in assay [1] and in assay [2] was “inactive” in each case.
Consider `COc1ccc(-c2nc3ccc(C4=NNC(=O)CC4C)cc3[nH]2)cc1` (stereo not given), for which the Potency entry in assay [1] and in assay [2] was “inactive” in each case.
Take `Brc1cc(Br)c(Oc2cc(Br)c(Br)cc2Br)cc1Br`: the Potency result in assay [1] and in assay [2] was “inactive” in each case.
`CCCC1CCC(=O)CC1`: the Potency entry in assay [1] and in assay [2] was “inactive” in each case.
Turning to `[Cl][In]([Cl])[Cl]`, the Potency result in assay [1] and in assay [2] was “inactive” each time.
On to `CCN(CC)C(C)CN1c2ccccc2Sc2ccccc21` (stereo not given), for which the Potency entry in assay [1] and in assay [2] was “inactive” throughout.
Take `CCC(CO)CO`: the Potency entry in assay [1] and in assay [2] was “inactive” each time.
In the case of `COc1ccc(OC(F)(F)F)cc1CN[C@H]1CCCN[C@H]1c1ccccc1`, the Potency result in assay [1] and in assay [2] was “inactive” throughout.
Regarding `CC(=O)OCc1ccccc1`, the Potency result in assay [1] and in assay [2] was “inactive” each time.
With `CCCOC(OCCC)OCCC`, the Potency entry in assay [1] and in assay [2] was “inactive” in each case.
`CCCC(=O)O[C@]1(C(=O)CO)CC[C@H]2[C@@H]3CCC4=CC(=O)CC[C@]4(C)[C@H]3[C@@H](O)C[C@@]21C`: the Potency entry in assay [1] and in assay [2] was “inactive” each time.
Take `CC(O)CO` (stereo not given): the Potency entry in assay [1] and in assay [2] was “inactive” in each case.
On to `Cc1ccc(-n2nc(C(C)(C)C)cc2NC(=O)Nc2ccc(OCCN3CCOCC3)c3ccccc23)cc1`, for which the Potency entry in assay [1] and in assay [2] was “inactive” throughout.
Take `Cc1ccccc1N=C(N)Nc1ccccc1C`: the Potency result in assay [1] and in assay [2] was “inactive” each time.
`CC(C)=CC(=O)O`: the Potency result in assay [1] and in assay [2] was “inactive” in each case.
As for `CCOC(=O)c1c(C)n(C)c2ccc(O)cc12`, the Potency entry in assay [1] and in assay [2] was “inactive” throughout.
`Cc1ccc(C(=O)c2ccc(CC(=O)O)n2C)cc1`: the Potency entry in assay [1] and in assay [2] was “inactive” each time.
Consider `CC(C)Cn1cnc2c1c(=O)n(C)c(=O)n2C`, for which the Potency result in assay [1] and in assay [2] was “inactive” in each case.
